Compounds without any hit were thinned out: in the full panel of roughly 83,000, 20% have a hit.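 Assay: single dose, 48 h. Readout: percent growth (0 = no net growth; negative = cell death). Active: <10.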 A number with no mark means an inactive call. The source made the active and inactive calls.
System: CCRF-CEM leukemia
Test: NCI-60 one-dose screen, 48 h (100 = growth as untreated, 0 = no growth, -100 = all killed)
Settings: 10 µM unless noted

Row | SMILES | growth
1 | COc1ccccc1N1CCN(CC(O)COc2c(Br)c(Br)c(Br)c3c2OC(C)(C)C3)CC1 (stereo not drawn) | -54.6% (active)
2 | CC(=O)N[C@@H](CNC(=O)c1cc(NC(=O)c2cc(NC(=O)c3cc(NC(=O)c4nccn4C)cn3C)cn2C)cn1C)CC(=O)Nc1cn(C)c(C(=O)Nc2cc(C(=O)Nc3cc(C(=O)Nc4cc(C(=O)NCCCN(C)CCCNC(=O)c5cccc(C(=O)O)c5)n(C)c4)n(C)c3)n(C)c2)n1 | 103%
3 | O=[N+]([O-])c1ccc(NS(=O)(=O)c2cc(Cl)ccc2Cl)c2ccccc12 | 29.1%
4 | CN1CCN(C(=O)/C=C/c2ccc([N+](=O)[O-])o2)CC1 | 56.4%
5 | CCn1cc(/C=C2\Oc3cc(OCC#N)ccc3C2=O)c2cc(OC)ccc21 | 9.65% (active)
6 | S=c1ssnc1-c1ccccn1 | -6.05% (active)
7 | COc1ccc2c(c1)nnc1c3cccnc3[nH]c21 | -0.9% (active)
8 | COc1cccc(/C=N/C(=S)NC2(C)C3CCC(C3)C2(C)C)c1O (stereo not drawn) | 57.3%
9 | CC1(C)Cc2c(Br)c(Br)c(Br)c(OCC(O)CN3CCN(c4ccccn4)CC3)c2O1 (stereo not drawn) | -14.3% (active)
10 | O=C1OC(c2ccc(-c3ccccc3)cc2)=C/C1=C/C=C/c1ccccc1 | 24.2%
11 | CCCCCn1ncc(-c2c(O)c(O)cc3c(O)c(-c4c(C)cc5c(-c6cnn(CCCCC)n6)c(O)c(O)cc5c4O)c(C)cc23)n1 | 1.09% (active)
12 | CCC1S/C(=N\N=C(/C)c2cc3ccccc3o2)N(c2ccccc2)C1=O (stereo not drawn) | -72.8% (active)
13 | CS(=O)(=O)OCC(COS(C)(=O)=O)C(c1ccccc1)c1ccccc1 | 99.6%
14 | CC(=O)c1cc2c(N)c(C(=O)Nc3cccc(Cl)c3)sc2nc1C | 92.8%
15 | ClC1c2ccccc2CCc2ccccc21 | 98.7%
16 | CCOC(=O)C(C)(CSSCC(C)(NC(=O)c1ccc2ccccc2c1)C(=O)OCC)NC(=O)c1ccc2ccccc2c1 (stereo not drawn) | -42.5% (active)
17 | COc1ccccc1S(=O)(=O)Nc1ccc2c3c(cc(-c4ccoc4)nc13)C(=O)N2C | 76.5%
18 | CN1CCN(Cn2nc(-c3cc(Cl)cc(Cl)c3Cl)n(/N=C/c3ccc(Cl)cc3)c2=S)CC1 | 33.4%
19 | Cc1ccn2cc(Cc3cc(=O)oc4c3ccc3ccccc34)c(=O)nc2c1 | 95.8%
20 | C=C1C(=O)O[C@H]2[C@H]1CC/C(COC(=O)c1ccc(Br)cc1)=C\CC[C@@]1(C)O[C@@H]21 | -17.5% (active)

Row | SMILES | growth
21 | COc1cc2ncnc(Oc3ccc(NC(=O)Nc4ccc(CN5CCOCC5)c(C(F)(F)F)c4)c4ccccc34)c2cc1OC | 20.1%
22 | Cc1cccc(NC(=O)CCc2ccc(N3C(N)=NC(N)=NC3(C)C)cc2)c1 | 31.1%
23 | CN(C)c1ncc(C#Cc2c(F)cccc2F)c2ccccc12 | 96.3%
24 | O=C(NC(=S)Nc1ccc(Cl)cc1)c1ccccc1 | 102%
25 | COc1cc2nc(C(=O)N3CCCCC3)cc(Nc3ccccc3)c2cc1OC | 101%
26 | Oc1ccc(O)c(-[n+]2ccccc2)c1 | 101%
27 | COc1cc2c(/C=C3/C(=O)Nc4ccc(O)cc43)c(Cl)n(Cc3cc(OC)c(OC)c(OC)c3)c2cc1C | -9.62% (active)
28 | N#Cc1c(N)nc2c(c1N)C(c1ccc(Cl)cc1)C1=C(CCCC1=O)N2c1sc2c(c1C#N)CCCC2 (stereo not drawn) | -34% (active)
29 | COc1ccc2c(c1)nnn1c3ncccc3c(N=O)c21 | -22.8% (active)
30 | COc1cc(NC(C)CCCN2C(=O)c3ccccc3C2=O)c2nc(C)ccc2c1OC (stereo not drawn) | -56.3% (active)
31 | O=C(Nc1ccc(F)cc1)Nc1ccc(Cl)c([N+](=O)[O-])c1 | 18.6%
32 | COc1cc(/C=C/C(=O)c2c(C)n([O-])c3cc(C)c(C)cc3[n+]2=O)cc(OC)c1OC | 38%
33 | CCC1S/C(=N\N=C(/C)c2cccs2)N(c2ccccc2)C1=O (stereo not drawn) | -39.5% (active)
34 | O=C(Nc1cccc([N+](=O)[O-])c1)c1ccc2ccccc2c1O | 39.2%
35 | CC(C)(C)OC(=O)N1CCN(CCn2cc(C(F)(F)F)c3c(Cl)ncnc32)CC1 | 28.5%
36 | COc1cc(NC(C)CCCN2C(=O)c3ccccc3C2=O)c2ncccc2c1OC (stereo not drawn) | -26.9% (active)
37 | CSc1nc(N)nc2c1ncn2C | 98.3%
38 | O=C1C(SCCO)=C(SCCO)C(=O)N1c1ccc(-c2ccccc2)cc1 | -43.8% (active)
39 | OCc1cnccc1NC12CC3CC(CC(C3)C1)C2 | 95.9%

System: MOLT-4 leukemia
Test: as above
Settings: 10 µM unless noted

Row | SMILES | growth
40 | COc1ccccc1N1CCN(CC(O)COc2c(Br)c(Br)c(Br)c3c2OC(C)(C)C3)CC1 (stereo not drawn) | -36.7% (active)
41 | CC(=O)N[C@@H](CNC(=O)c1cc(NC(=O)c2cc(NC(=O)c3cc(NC(=O)c4nccn4C)cn3C)cn2C)cn1C)CC(=O)Nc1cn(C)c(C(=O)Nc2cc(C(=O)Nc3cc(C(=O)Nc4cc(C(=O)NCCCN(C)CCCNC(=O)c5cccc(C(=O)O)c5)n(C)c4)n(C)c3)n(C)c2)n1 | 120%
42 | O=[N+]([O-])c1ccc(NS(=O)(=O)c2cc(Cl)ccc2Cl)c2ccccc12 | 46.8%
43 | CN1CCN(C(=O)/C=C/c2ccc([N+](=O)[O-])o2)CC1 | 59.9%
44 | CCn1cc(/C=C2\Oc3cc(OCC#N)ccc3C2=O)c2cc(OC)ccc21 | 12.9%
45 | S=c1ssnc1-c1ccccn1 | 0.997% (active)
46 | COc1ccc2c(c1)nnc1c3cccnc3[nH]c21 | -21.6% (active)
47 | COc1cccc(/C=N/C(=S)NC2(C)C3CCC(C3)C2(C)C)c1O (stereo not drawn) | 63.8%
48 | CC1(C)Cc2c(Br)c(Br)c(Br)c(OCC(O)CN3CCN(c4ccccn4)CC3)c2O1 (stereo not drawn) | 52.9%
49 | O=C1OC(c2ccc(-c3ccccc3)cc2)=C/C1=C/C=C/c1ccccc1 | 98.5%
50 | CCCCCn1ncc(-c2c(O)c(O)cc3c(O)c(-c4c(C)cc5c(-c6cnn(CCCCC)n6)c(O)c(O)cc5c4O)c(C)cc23)n1 | 6.44% (active)
51 | CCC1S/C(=N\N=C(/C)c2cc3ccccc3o2)N(c2ccccc2)C1=O (stereo not drawn) | -80.8% (active)
52 | CS(=O)(=O)OCC(COS(C)(=O)=O)C(c1ccccc1)c1ccccc1 | 75.7%
53 | CC(=O)c1cc2c(N)c(C(=O)Nc3cccc(Cl)c3)sc2nc1C | 73.4%
54 | ClC1c2ccccc2CCc2ccccc21 | 107%
55 | CCOC(=O)C(C)(CSSCC(C)(NC(=O)c1ccc2ccccc2c1)C(=O)OCC)NC(=O)c1ccc2ccccc2c1 (stereo not drawn) | 53.1%
56 | COc1ccccc1S(=O)(=O)Nc1ccc2c3c(cc(-c4ccoc4)nc13)C(=O)N2C | 75.8%
57 | CN1CCN(Cn2nc(-c3cc(Cl)cc(Cl)c3Cl)n(/N=C/c3ccc(Cl)cc3)c2=S)CC1 | 59%
58 | Cc1ccn2cc(Cc3cc(=O)oc4c3ccc3ccccc34)c(=O)nc2c1 | 87.9%
59 | C=C1C(=O)O[C@H]2[C@H]1CC/C(COC(=O)c1ccc(Br)cc1)=C\CC[C@@]1(C)O[C@@H]21 | -27.2% (active)

Row | SMILES | growth
60 | COc1cc2ncnc(Oc3ccc(NC(=O)Nc4ccc(CN5CCOCC5)c(C(F)(F)F)c4)c4ccccc34)c2cc1OC | -20.7% (active)
61 | Cc1cccc(NC(=O)CCc2ccc(N3C(N)=NC(N)=NC3(C)C)cc2)c1 | 50.5%
62 | CN(C)c1ncc(C#Cc2c(F)cccc2F)c2ccccc12 | 80.8%
63 | O=C(NC(=S)Nc1ccc(Cl)cc1)c1ccccc1 | 72.8%
64 | COc1cc2nc(C(=O)N3CCCCC3)cc(Nc3ccccc3)c2cc1OC | 97.3%
65 | Oc1ccc(O)c(-[n+]2ccccc2)c1 | 91.9%
66 | COc1cc2c(/C=C3/C(=O)Nc4ccc(O)cc43)c(Cl)n(Cc3cc(OC)c(OC)c(OC)c3)c2cc1C | -24.1% (active)
67 | N#Cc1c(N)nc2c(c1N)C(c1ccc(Cl)cc1)C1=C(CCCC1=O)N2c1sc2c(c1C#N)CCCC2 (stereo not drawn) | 90%
68 | COc1ccc2c(c1)nnn1c3ncccc3c(N=O)c21 | -55.6% (active)
69 | COc1cc(NC(C)CCCN2C(=O)c3ccccc3C2=O)c2nc(C)ccc2c1OC (stereo not drawn) | 73.6%
70 | O=C(Nc1ccc(F)cc1)Nc1ccc(Cl)c([N+](=O)[O-])c1 | 5.48% (active)
71 | COc1cc(/C=C/C(=O)c2c(C)n([O-])c3cc(C)c(C)cc3[n+]2=O)cc(OC)c1OC | 44.3%
72 | CCC1S/C(=N\N=C(/C)c2cccs2)N(c2ccccc2)C1=O (stereo not drawn) | 63.9%
73 | O=C(Nc1cccc([N+](=O)[O-])c1)c1ccc2ccccc2c1O | 66.7%
74 | CC(C)(C)OC(=O)N1CCN(CCn2cc(C(F)(F)F)c3c(Cl)ncnc32)CC1 | 23.4%
75 | COc1cc(NC(C)CCCN2C(=O)c3ccccc3C2=O)c2ncccc2c1OC (stereo not drawn) | -67.5% (active)
76 | CSc1nc(N)nc2c1ncn2C | 87.6%
77 | O=C1C(SCCO)=C(SCCO)C(=O)N1c1ccc(-c2ccccc2)cc1 | -33.6% (active)
78 | OCc1cnccc1NC12CC3CC(CC(C3)C1)C2 | 88.8%

Source: PubChem BioAssay (NCI)
